Assay outcomes deposited in PubChem BioAssay by National Center for Advancing Translational Sciences (NCATS).
KDM5B inhibitor = KDM5B demethylase inhibition. Q9UGL1. KDM5B demethylase, FDH-coupled NADH fluorescence (FDH is formaldehyde dehydrogenase). Potency, µM (highest dose often 57.7 µM), hits mostly inhibitors. 2.6% of 220,000 active. AID 1347165; active = well fitted inhibition curve with a large enough effect; note: 0% is about no effect; nearly all actives have a fitted effect of over 70% in size
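qHTS format, multiple compound concentrations. Buffer 50 mM HEPES pH 7.5/0.01% Tween-20; 200 nM KDM5BΔAP final; 10 min compound preincubation; substrate-mix levels 12.5 µM peptide, 25 µM α-KG, 0.25 mM NAD⁺; 30 min RT; ΔRFU.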
The depositor's hits bear a star; i = inactive. The entries come from a sample that favours hits as a whole. Potency is the fitted concentration of half-maximal effect.

SMILES | KDM5B inhibitor
CC1=C(C)CC(C(=O)Nc2ccc(C(=O)NCc3cccnc3)cc2)C(C(=O)O)C1 (stereo not given) | i
CC(NC(=O)Cc1c(Cl)cccc1Cl)c1ccccn1 (stereo not given) | i
CCOC(=O)c1cccc(NC(=O)c2cc[n+]([O-])cc2)c1 | i
Cc1ccc2c(C)nc(Nc3nc(C)c(Cc4ccccc4)c(=O)[nH]3)nc2c1 | i
COc1ccc2nc(NC(=O)c3cc(-c4ccc(C)cc4)on3)sc2c1 | i
CCn1cc(-c2cc3c(cn2)CN(Cc2ccncc2)CCN3)cn1 | 32µM*
Cc1cccc(CN2CCc3nc(C(=O)NCc4ccccc4)oc3CC2)c1 | i
CC(=O)N1CCN(C(=O)CCc2ccnc(N3CCOCC3)c2)CC1 | 28µM*
CN1CCN(C(=O)c2cc(Br)cn2C)CC1 | i
OCC1CN(c2ncccn2)CC12CCN(Cc1ccc3cc[nH]c3c1)CC2 (stereo not given) | 28µM*
CCOC(=O)NC(C)C12CC3CC(CC(C3)C1)C2 (stereo not given) | i
CCOC1OC(=O)C(Cl)=C1Nc1ccc(C)c(C)c1 (stereo not given) | i
COc1ccc(C(=O)NS(C)(=O)=O)cc1F | i
COc1ccc(-c2ccc3nnc(CNC(=O)C(C)Oc4cccc(Cl)c4)n3n2)cc1 (stereo not given) | 28µM*
CCCCn1nc(C(=O)Nc2cccc(C#N)c2)c2ccccc2c1=O | i
COc1ccc(OC)c(-c2cc(C(=O)O)c3ccc(C)c(C)c3n2)c1 | i
O=C(NCC1CC1)c1ccc(Cn2ccn3nc4c(c3c2=O)CCCC4)cc1 | i
CC(=O)N1CCc2c(c3ccccc3n2C)C1 | 25µM*
O=C(NC1CC1)C1CCN(C(=O)c2ccc(Cl)cc2Cl)CC1 | i
CCc1ccccc1NC(=O)Cn1c(N2CCC(C)CC2)nc(C)cc1=O | i
Cc1ccc(S(=O)(=O)NCc2ccc(C(=O)N3CCN(c4cccc(C)c4C)CC3)cc2)cc1 | i
COc1ccc(C(=O)N2CCc3ccc(C(=O)NCC(C)C)cc32)cc1 | i
CC(C)c1noc(-c2ccn3c(CNC(=O)c4ccoc4)nnc3c2)n1 | 28µM*
Cc1ccc(O)c(C(=O)N(C)Cc2cccc(F)c2)c1 | i
CC(C)NC[C@@H](O)c1ccc(NS(C)(=O)=O)cc1 | i
SMILES | KDM5B inhibitor
CN(C)c1ncc2c(n1)C(C)(C(=O)NCc1cccc(Cl)c1)CCC2 (stereo not given) | 40µM*
O=C(NCCNC(=O)c1cc2ccccc2[nH]1)C(=O)Nc1cccc2ccccc12 | i
CC1(C(=O)NCc2cccnc2)CCCc2cnc(Nc3ccccc3F)nc21 (stereo not given) | i
O=C(NCCc1cccnc1)c1ccccc1Cl | i
Fc1cc(Cl)ccc1C1c2nc[nH]c2CCN1Cc1ccccn1 (stereo not given) | i
COC(=O)c1ccccc1NC(=O)C1=C(c2ccccc2)S(=O)(=O)CCO1 | i
CCN(CC)Cc1nc(C2(O)CCN(Cc3ccccc3C(F)(F)F)CC2)cs1 | i
CCOc1ccccc1C(=O)N1CCN(CCc2ccccn2)CC1 | i
COc1ccccc1-c1nc(-c2c(C)noc2C)cc2[nH]c(C)cc12 | i
Cc1oc2c(C)c3o/c(=N/O)c4c(c3cc2c1C)CCCC4 | i
COc1ccc(C(=O)Nc2oc3ccccc3c(=O)c2-c2cccc(Cl)c2)cc1OC | i
Cc1cccc(C(=O)NCc2nnc3cc(-c4nc(C)no4)ccn23)c1 | 25µM*
Cc1ccc(CC(=O)NCc2nnc3cc(-c4nc(C5CC5)no4)ccn23)cc1 | 28µM*
Cc1ccc(C)c(C(O)Cn2ccn3nc(-c4cccc(Br)c4)cc3c2=O)c1 (stereo not given) | 32µM*
CCN1CCN(c2ccc(NC(=O)c3ccc(OC)c(F)c3)cc2C)CC1 | i
COCCN1Cc2ccc(Nc3ccc(OC)cc3)nc2C(C)(C(=O)Nc2ccccc2)C1 (stereo not given) | 32µM*
CC(C)(C)C(=O)/C=C/c1ccc([N+](=O)[O-])cc1 | i
CO[C@H]1C[C@@H](O)C12CCN(C(=O)CCc1ccc(-c3cccs3)o1)CC2 | 14µM*
Cc1ccc(NC(=O)C2CC3CCCC(C2)C3=O)cc1 (stereo not given) | i
O=S(=O)(Cc1ccc(F)cc1Cl)c1ccc2ccccc2c1 | i
C[C@@H](NC(=O)c1ccccc1)c1onc(-c2ccc(F)cc2)c1C(=O)O | i
Cn1c(=O)c2c(ncn2Cc2ccc(F)cc2)n(C)c1=O | i
O=C(CC(c1ccccc1)c1ccccc1)Oc1cc(Cl)ccc1Cl | i
CCn1nc(-c2ccc(C)c(S(=O)(=O)NCc3ccccc3)c2)c2c(c1=O)CCCC2 | i
COc1cccc(CN2CCc3c(cc(C(=O)Nc4ccccc4)n3C)C2)c1 | i
SMILES | KDM5B inhibitor
COc1cc2c(cc1OC)C(C[C@H]1CN(C(=O)Cc3ccccc3)CC[C@H]1CC(=O)O)=NCC2 | i
O=[S+]([O-])(c1ccc(Cl)cc1)c1nnn2c1nc(N1CCC(F)CC1)c1ccccc12 | i
Cc1nc(-c2ccc(Cl)cc2)sc1C(=O)NC1C=CS(=O)(=O)C1 (stereo not given) | i
Cc1ccc(-c2ccc3nnc(CNC(=O)c4ccccc4)n3n2)cc1C | 28µM*
Cc1c(CCC(=O)N2CCCCC2)c(=O)oc2cc(O)ccc12 | i
Cn1cnc2c1c(=O)n(CC(=O)NC1CC1)c(=O)n2C | i
Cc1cccc(OCCc2noc(C3CN(C(=O)Nc4ccc5c(c4)OCCO5)C3)n2)c1 | i
O=C(NCCC1CCN(C(=O)Nc2ccccc2)CC1)c1cccs1 | i
O=C(NCc1cccs1)c1cc2ccccc2[nH]1 | i
CNc1nc2c(c(=O)n(C)c(=O)n2C)n1CC(O)COc1ccc(C)cc1 (stereo not given) | i
CC(C(=O)NCCc1noc(-c2cccnc2)n1)c1ccccc1 (stereo not given) | i
O=C1NC[C@H]2CN(Cc3cccc(OC(F)(F)F)c3)CCN12 | i
Cc1ccc(CNC(=O)c2ccc3c(c2)CN(Cc2cc(F)c(F)c(F)c2)CCO3)cc1 | i
CCN(Cc1ccc(Br)s1)C(=O)CCl | i
O=C1NC2(CCCC2)C(=O)N1Cc1coc(-c2ccc(Cl)cc2)n1 | i
CCOC(=O)CCCOc1cccn2c(=O)c(-c3cc(C)n(-c4ccc(Cl)cc4)n3)c(C)nc12 | 25µM*
CCn1ncc(Br)c1C(=O)Nn1c(C)nc2sc3c(c2c1=O)CCC(C)C3 (stereo not given) | i
Cc1cccc(CC(=O)NCC2Cn3cccc3C(=O)N2C)c1 (stereo not given) | i
CCCNc1c(NC(=O)COc2ccccc2C)c(=O)oc2ccccc12 | i
Cn1nccc1CN1CCC2(CC1)CNC(=O)c1ccccc1O2 | i
O=C(NCC1CCCO1)Nc1c(NC2CCCC2)c2ccccc2oc1=O (stereo not given) | i
CC(=O)Nc1cccc(-c2ncc3c(n2)OCCN(CC2CC2)C3=O)c1 | 32µM*
CN(C)C(=O)N1Cc2ccccc2OC2(CCN(C(=O)c3cccc4[nH]ccc34)CC2)C1 | i
C[C@@H]1CN(C(=O)c2ccc3c(c2)CCC3)C[C@]1(C)O | i
COc1ccccc1-c1nc2nccc(-c3cc(OC)c(OC)c(OC)c3)n2n1 | 25µM*
CCOC(=O)c1ccc(OCc2ccccc2C#N)cc1 | i
Cc1ccc(SCc2ccc(C(=O)Nc3c(C)cccc3C)cc2)cc1 | i
Cc1[nH]c2ccccc2c1-c1csc(NC(=O)C2CCOCC2)n1 | i
CC(C)N1CCN(Cc2nnc3cc(-c4nc(-c5ccccc5)no4)ccn23)CC1 | i
CCN(C(=O)CN(C)S(=O)(=O)c1cc2c(cc1C)NC(=O)C(C)O2)c1ccc(OC)cc1 (stereo not given) | i
